Laboratory results reported in PubChem BioAssay (NCATS).
Records with an inconclusive call do not appear. Active and inactive are the calls of the source. Unless noted, the call rests on the fitted dose curve; in most records, active means well fitted curve in the direction sought with a large enough effect; inconclusive means small, poorly fitted or top-dose-only effect, or another doubt; inactive means no such curve, though single readings can be large; an effect the other way counts as inactive or inconclusive.

Key:
[1] = qHTS assay for small molecule disruptors of the mitochondrial membrane potential - 1 hr assay (AID 651754; calls by dose curve; further: on the % scale 0 is the no-effect control and ±100 the full control effect; nearly all actives have a fitted effect of over 35% in size)
Method in brief: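 HepG2 cells, attached overnight at 37C, were exposed to compound or DMSO vehicle for 1 hr at 37C, 5% CO2, then stained with Mito-MPS dye for 30 min. Red aggregate versus green monomer fluorescence reports membrane potential.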

[2] = qHTS assay for small molecule disruptors of the mitochondrial membrane potential - 5 hr assay (AID 651755; calls by dose curve; further: on the % scale 0 is the no-effect control and ±100 the full control effect; nearly all actives have a fitted effect of over 40% in size)
Method in brief: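 HepG2, 2,000 cells/well, overnight attach; cpd or DMSO 5 hr, 37C/5% CO2; Mito-MPS 30 min 37C; fluor 490/535 + 540/590 nm.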

[3] = target: Tumor necrosis factor (Homo sapiens) (UniProt P01375); test: qHTS assay to identify small molecules that stimulate Tumor Necrosis Factor-alpha (TNF-alpha) secretion (AID 651757; active means well fitted curve in the direction sought with a large enough effect in the signal ratio; the % refers to the signal ratio; further: 0% is about no effect)
Chain of Tumor necrosis factor (Homo sapiens) (P01375 whole entry, looked up): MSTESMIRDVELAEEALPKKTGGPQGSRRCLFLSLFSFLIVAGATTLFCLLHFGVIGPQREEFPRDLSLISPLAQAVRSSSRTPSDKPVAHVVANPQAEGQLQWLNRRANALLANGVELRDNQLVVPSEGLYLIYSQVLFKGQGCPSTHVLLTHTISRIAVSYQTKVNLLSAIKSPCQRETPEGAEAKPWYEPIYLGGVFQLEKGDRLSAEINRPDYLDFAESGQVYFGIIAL
Method in brief: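 THP-1 cells were exposed to compounds for 17 hrs at 37 C, after which secreted TNF-alpha was measured by homogeneous HTRF (TR-FRET) using cryptate- and XL665-labeled anti-TNF-alpha antibodies, read after 3 hr at room temperature.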

[4] = qHTS assay to identify small molecules that stimulate interleukin-8 (IL-8) secretion (AID 651758; active means well fitted activation curve with a large enough effect in the signal ratio; the % refers to the signal ratio; further: 0% is about no effect)
Method in brief: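 Secreted IL-8 measured by TR-FRET sandwich (cryptate and XL665 antibodies) from THP-1 cells exposed to compound overnight (16 hrs, 37 C).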

[5] = qHTS assay for environmental chemicals that activate the Aryl hydrocarbon Receptor (AhR) signaling pathway (AID 651777); conditions: 1A2-DRE human hepatoma cells, luciferase, 24 h; activation: active compounds read high; further: % of control where 0% means no effect; nearly all actives have a fitted effect of over 15% in size
Method in brief: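 Human hepatoma 1A2-DRE cells, stably carrying a dioxin response element and CYP1A2 promoter driving luciferase, were exposed to compounds for 24 hr at 37 C and 5% CO2. Luciferase signal was then read after 30 min One-Glo at room temperature.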

[6] = target: Peroxisome proliferator-activated receptor alpha (Homo sapiens) (UniProt Q07869); test: qHTS assay for small molecule agonists of the peroxisome proliferator-activated receptor alpha (PPARalpha) signaling pathway (AID 651778); conditions: PathHunter PPARalpha complementation, chemiluminescence, 6 h; active compounds read high; further: % of control where 0% means no effect
Chain of Peroxisome proliferator-activated receptor alpha (Homo sapiens) (Q07869 whole entry, looked up): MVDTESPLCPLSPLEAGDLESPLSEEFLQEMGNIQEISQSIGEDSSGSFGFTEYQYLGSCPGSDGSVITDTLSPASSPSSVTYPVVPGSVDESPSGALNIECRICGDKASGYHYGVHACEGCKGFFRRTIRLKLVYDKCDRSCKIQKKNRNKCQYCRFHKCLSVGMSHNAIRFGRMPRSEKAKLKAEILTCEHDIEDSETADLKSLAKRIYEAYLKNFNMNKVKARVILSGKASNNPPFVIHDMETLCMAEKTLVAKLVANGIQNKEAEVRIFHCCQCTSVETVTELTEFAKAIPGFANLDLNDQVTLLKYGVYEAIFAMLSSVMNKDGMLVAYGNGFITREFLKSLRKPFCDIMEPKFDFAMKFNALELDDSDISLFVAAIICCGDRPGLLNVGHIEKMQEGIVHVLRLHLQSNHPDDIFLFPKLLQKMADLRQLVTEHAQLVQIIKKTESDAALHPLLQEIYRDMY
Method in brief: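 Chemiluminescence from complemented enzyme reported PPARalpha activation in cells after 6 hr of compound treatment at 37 C. The detection reagent was incubated for 60 min at room temperature, and compounds were scored as agonists.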

[7] = target: Nuclear receptor ROR-gamma (Homo sapiens) (UniProt P51449); test: qHTS assay for small molecule antagonists of the retinoid-related orphan receptor gamma (ROR-gamma) signaling pathway (AID 651802); further: series mostly up to about 92 µM; on the % scale 0 is the no-effect control and ±100 the full control effect; nearly all actives have a fitted effect of over 60% in size
Chain of Nuclear receptor ROR-gamma (Homo sapiens) (P51449 whole entry, looked up): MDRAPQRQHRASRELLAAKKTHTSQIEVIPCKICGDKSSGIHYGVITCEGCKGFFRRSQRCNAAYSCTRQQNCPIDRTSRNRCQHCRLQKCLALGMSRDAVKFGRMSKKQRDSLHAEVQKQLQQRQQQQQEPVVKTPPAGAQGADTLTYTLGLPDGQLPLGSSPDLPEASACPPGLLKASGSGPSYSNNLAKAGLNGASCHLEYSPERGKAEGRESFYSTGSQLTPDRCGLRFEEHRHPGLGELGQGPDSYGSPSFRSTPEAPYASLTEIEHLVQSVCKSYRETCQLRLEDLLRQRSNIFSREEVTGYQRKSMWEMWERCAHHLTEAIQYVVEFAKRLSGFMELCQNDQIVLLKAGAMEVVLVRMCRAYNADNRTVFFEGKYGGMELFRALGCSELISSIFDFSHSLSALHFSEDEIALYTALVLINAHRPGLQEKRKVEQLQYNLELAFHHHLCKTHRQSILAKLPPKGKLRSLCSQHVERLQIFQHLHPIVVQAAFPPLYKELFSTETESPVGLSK
Method in brief: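 CHO cells carrying TET-inducible ROR-gamma and an ROR response element–luciferase reporter were exposed to compound, then induced with doxycycline. After 16hr at 37C, luminescence was read; lower signal indicates antagonism.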

[8] = qHTS assay for small molecule agonists of the antioxidant response element (ARE) signaling pathway measured by Nrf2-dependant transcriptional activity (AID 720636; active means well fitted curve in the direction sought with a large enough effect in the repeat runs; an effect the other way counts as inactive or inconclusive; further: % of control where 0% means no effect)
Method in brief: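 ARE-luc HepG2 cells carrying an Nrf2-responsive luciferase reporter were plated in medium with 1% dialyzed FBS, left 6 hr at 37 C to attach, then exposed to compound for 16 hr. Luciferase luminescence was read after ONE-Glo addition.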

[9] = qHTS assay for small molecule antagonists of the retinoid-related orphan receptor gamma (ROR-gamma) signaling pathway - cell viability counter screen (AID 720652; active means well fitted curve in the direction sought with a large enough effect in the repeat runs; an effect the other way counts as inactive or inconclusive;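 further: series mostly up to about 92 µM; compound exposure lasted 16 hr before ATP read; on the % scale 0 is the no-effect control and ±100 the full control effect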)
Method in brief: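 Counter screen in CHO cells carrying TET-inducible ROR-gamma and an ROR response element-luciferase reporter; cells plated 5 hr, compound pinned, doxycycline added, then 16 hr at 37 C. Viability read as intracellular ATP by CellTiter-Glo luminescence.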

[10] = qHTS assay for small molecule agonists of the antioxidant response element (ARE) signaling pathway measured by Nrf2-dependant transcriptional activity - cell viability counter screen (AID 720653; active means well fitted curve in the direction sought with a large enough effect in the repeat runs; an effect the other way counts as inactive or inconclusive; further: on the % scale 0 is the no-effect control and ±100 the full control effect); conditions: ARE-bla HepG2 viability, CellTiter-Glo ATP luminescence, 16 h; active compounds read low
Method in brief: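 Cytotoxicity counter screen: intracellular ATP quantified by CellTiter-Glo luminescence in the same ARE-bla HepG2 plates, after 16 h compound exposure and a 2 h beta-lactamase substrate step.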

[11] = qHTS assay for cell viability of HEK293 cells (AID 743288); conditions: ATP luminescence (CellTiter-Glo), 18 h, active compounds read low; further: on the % scale 0 is the no-effect control and ±100 the full control effect; nearly all actives have a fitted effect of over 50% in size
Method in brief: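 HEK293 parental, 2,000 cells/well; ≥5 h pre-incubation 37 C; pintool compound addition; 18 h, 37 C; CellTiter-Glo 30 min RT; luminescence read.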

[12] = qHTS assay for cell viability of the p53RE-bla HCT-116 cell line (AID 743292); further: on the % scale 0 is the no-effect control and ±100 the full control effect; nearly all actives have a fitted effect of over 55% in size
Method in brief: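 CellSensor p53RE-bla HCT-116 cells, 4,000/well, preincubated 5 h at 37 C, then exposed to compounds in DMSO for 16 h at 37 C. Viability read as CellTiter-Glo luminescence (intracellular ATP) after 30 min at room temperature.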

[13] = target: Nuclear receptor subfamily 1 group I member 2 (Rattus norvegicus) (UniProt Q9R1A7); test: qHTS assay for small molecule activators of the rat pregnane X receptor (rPXR) signaling pathway (AID 651751; call rule not given here; further: 0% is about no effect); conditions: rPXR reporter cells, luciferase (One-Glo), 24 h
Chain of Nuclear receptor subfamily 1 group I member 2 (Rattus norvegicus) (Q9R1A7 whole entry, looked up): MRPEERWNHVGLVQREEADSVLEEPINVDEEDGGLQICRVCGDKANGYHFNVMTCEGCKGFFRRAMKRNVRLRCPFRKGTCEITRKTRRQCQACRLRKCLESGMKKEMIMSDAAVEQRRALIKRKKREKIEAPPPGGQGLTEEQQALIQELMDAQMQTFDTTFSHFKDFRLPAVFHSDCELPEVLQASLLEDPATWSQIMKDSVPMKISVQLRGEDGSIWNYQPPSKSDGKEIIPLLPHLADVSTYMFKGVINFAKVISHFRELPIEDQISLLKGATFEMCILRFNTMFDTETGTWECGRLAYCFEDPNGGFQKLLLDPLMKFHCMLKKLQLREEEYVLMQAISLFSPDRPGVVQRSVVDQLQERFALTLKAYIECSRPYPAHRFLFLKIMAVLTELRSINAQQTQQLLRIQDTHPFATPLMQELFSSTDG

[14] = qHTS assay for small molecule activators of the human pregnane X receptor (PXR) signaling pathway (AID 720659; call rule not given here; further: 0% is about no effect)

C=C(C)C(=O)OCCCCCCCCCC
inactive: Potency [1] | Potency [2] | Potency [3] | Potency [4] | activation [5] -0.81% | max response [6] -0.186% | Potency [7] | outcome [8] | Potency [9] | max response [10] -0.733% | max response [11] -5.31% | Potency [12] | max response [13] 3.26% | outcome [14]

O=C(O)CCSSCCC(=O)O
inactive: Potency [1] | Potency [2] | Potency [3] | Potency [4] | activation [5] -0.395% | max response [6] -1.98% | Potency [7] | outcome [8] | Potency [9] | max response [10] 0.366% | max response [11] -9.15% | Potency [12] | max response [13] -1.84% | outcome [14]

CCOc1ccccc1N
inactive: Potency [1] | Potency [2] | Potency [3] | Potency [4] | activation [5] -0.265% | max response [6] -0.0098% | Potency [7] | outcome [8] | Potency [9] | max response [10] 12.7% | Potency [12] | max response [13] 2.86% | outcome [14]

COCCOC(=O)c1ccccc1C(=O)OCCOC
inactive: Potency [1] | Potency [2] | Potency [3] | Potency [4] | activation [5] -0.057% | max response [6] 2.89% | Potency [7] | outcome [8] | Potency [9] | max response [10] 9.02% | max response [11] -2.4% | Potency [12] | max response [13] -0.386%

ON=C1CCCCC1
inactive: Potency [1] | Potency [2] | Potency [3] | Potency [4] | activation [5] 0.388% | max response [6] 1.6% | Potency [7] | outcome [8] | Potency [9] | max response [10] 5.44% | Potency [12] | max response [13] 3.07% | outcome [14]

Cc1cccc(C(=O)O)c1[N+](=O)[O-]
inactive: Potency [1] | Potency [2] | Potency [3] | Potency [4] | activation [5] 1.97% | max response [6] -1.91% | Potency [7] | outcome [8] | Potency [9] | max response [10] 5.5% | max response [11] -1.21% | Potency [12] | max response [13] -0.47% | outcome [14]

Cc1cccc(C)c1O
inactive: Potency [1] | Potency [2] | Potency [3] | Potency [4] | activation [5] 0.0984% | max response [6] -7.29% | Potency [7] | outcome [8] | Potency [9] | max response [10] 8.44% | Potency [12] | max response [13] 2.68% | outcome [14]

Cc1cc(C(=O)O)ccc1[N+](=O)[O-]
inactive: Potency [1] | Potency [2] | Potency [3] | Potency [4] | activation [5] 1.35% | max response [6] -0.276% | outcome [8] | Potency [9] | max response [10] -1.45% | max response [11] -12% | Potency [12] | max response [13] -5.59% | outcome [14]

COC(=O)CCC(=O)OC
inactive: Potency [1] | Potency [2] | Potency [3] | Potency [4] | max response [6] 7.56% | Potency [7] | outcome [8] | Potency [9] | max response [10] -12.8% | max response [11] 2.75% | Potency [12] | max response [13] 1.71% | outcome [14]

Cc1ccc(Cl)cc1
inactive: Potency [1] | Potency [2] | Potency [3] | activation [5] -0.186% | max response [6] -0.102% | Potency [7] | outcome [8] | Potency [9] | max response [10] 4.9% | max response [11] -4.66% | Potency [12] | max response [13] -4.31% | outcome [14]

Cc1ccc(C)c([N+](=O)[O-])c1
inactive: Potency [1] | Potency [2] | Potency [3] | activation [5] 0.781% | max response [6] -2.55% | Potency [7] | outcome [8] | Potency [9] | max response [10] -4.07% | max response [11] 4.94% | Potency [12] | max response [13] -1.78% | outcome [14]

Nc1ccccc1[N+](=O)[O-]
inactive: Potency [1] | Potency [2] | Potency [3] | activation [5] -0.331% | max response [6] -3.89% | Potency [7] | outcome [8] | Potency [9] | max response [10] -18.4% | max response [11] -7.67% | Potency [12] | max response [13] -0.731% | outcome [14]

O=C(Cl)c1c(Cl)cccc1Cl
inactive: Potency [1] | Potency [2] | Potency [3] | activation [5] -1.9% | max response [6] -3.46% | Potency [7] | outcome [8] | Potency [9] | max response [10] 10.8% | max response [11] 0.0079% | Potency [12] | max response [13] -2.88% | outcome [14]

CC(C)N=C=NC(C)C
inactive: Potency [1] | Potency [2] | Potency [3] | Potency [4] | activation [5] -2.05% | Potency [7] | outcome [8] | Potency [9] | max response [10] -1% | Potency [12] | max response [13] 1.41% | outcome [14]

C1COC1
inactive: Potency [1] | Potency [2] | Potency [3] | activation [5] -0.727% | max response [6] 0.481% | Potency [7] | outcome [8] | Potency [9] | max response [10] -0.519% | max response [11] 7.71% | Potency [12] | max response [13] -0.345% | outcome [14]

O=C1C=CCCC1
inactive: Potency [1] | Potency [2] | Potency [3] | activation [5] 0.397% | max response [6] 2.89% | Potency [7] | outcome [8] | Potency [9] | max response [10] 4.99% | max response [11] -6.57% | Potency [12] | max response [13] 0.149% | outcome [14]
